“And” between values parts separate entries of the source, which are not always exact repeats. Equal entries are not always repeated. Among all 5,500 compounds or so, about 2,000 (36%) were called active. About 18% were inconclusive and are not listed. Rule as the data show it: active = normalized growth mostly below about 0.91 (no sharp cut-off); inconclusive = no clear call, values can overlap the other calls; inactive = mostly above about 0.92. The list shows a part of the results.
Test: chemical genetic growth profiling, strain panel (AID 1159580);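 also: tested at 20 µM; growth read once vehicle control cultures reached saturation at 30 °C; 1 = growth at the plate median or of vehicle wells; lower values mean less growth of the strain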
Details: S. cerevisiae deletion strains, growth OD

Measured: normalized growth

CCc1ccc2c(O)c3c(cc2c1C(=O)OC)C(=O)c1c(O)ccc(O)c1C3=O
active: locus YFR010W, strain ubp6, stronger effect = lower value 0.874
inactive: locus YAL013W, strain DEP1, stronger effect = lower value 0.989 | locus YAL021C, strain ccr4, stronger effect = lower value 0.963 | locus YAL026C, strain drs2, stronger effect = lower value 0.915 | locus YAL030W, strain snc1, stronger effect = lower value 0.992 | locus YBL061C, strain skt5, stronger effect = lower value 0.975 | locus YBR009C, strain hhf1, stronger effect = lower value 0.981 | locus YBR021W, strain FUR4, stronger effect = lower value 1.02 | locus YBR023C, strain chs3, stronger effect = lower value 0.975 | locus YBR171W, strain sec66, stronger effect = lower value 0.97 | locus YBR229C, strain ROT2, stronger effect = lower value 0.956 | locus YBR231C, strain swc5, stronger effect = lower value 0.997 | locus YBR279W, strain paf1, stronger effect = lower value 0.99 | locus YCL011C, strain gbp2, stronger effect = lower value 0.984 | locus YCL016C, strain dcc1, stronger effect = lower value 0.988 | locus YCL029C, strain bik1, stronger effect = lower value 0.975 | locus YCL069W, strain vba3, stronger effect = lower value 0.981 | locus YCR088W, strain abp1, stronger effect = lower value 0.981 | locus YDL005C, strain med2, stronger effect = lower value 0.997 | locus YDL035C, strain GPR1, stronger effect = lower value 0.984 | locus YDL040C, strain nat1, stronger effect = lower value 1 | locus YDL074C, strain BRE1, stronger effect = lower value 1.03 | locus YDL101C, strain DUN1, stronger effect = lower value 0.978 | locus YDL134C, strain PPH21, stronger effect = lower value 0.964 | locus YDL185W, strain tfp1, stronger effect = lower value 0.978 | locus YDL192W, strain arf1, stronger effect = lower value 0.958 | locus YDR001C, strain nth1, stronger effect = lower value 0.972 | locus YDR069C, strain doa4, stronger effect = lower value 0.909 | locus YDR101C, strain arx1, stronger effect = lower value 1.02 | locus YDR137W, strain rgp1, stronger effect = lower value 0.91 | locus YDR159W, strain sac3, stronger effect = lower value 0.944 | locus YDR162C, strain NBP2, stronger effect = lower value 0.935 | locus YDR195W, strain ref2 0.962 | locus YDR297W, strain sur2, stronger effect = lower value 0.98 | locus YDR318W, strain mcm21, stronger effect = lower value 0.951 | locus YDR334W, strain swr1, stronger effect = lower value 0.923 | locus YDR335W, strain msn5, stronger effect = lower value 0.971 | locus YDR388W, stronger effect = lower value 0.978 | locus YDR392W, strain spt3, stronger effect = lower value 0.926 | locus YDR502C, strain sam2, stronger effect = lower value 0.974 | locus YEL003W, strain gim4, stronger effect = lower value 0.996 | locus YEL037C, strain rad23, stronger effect = lower value 0.977 | locus YEL061C, strain CIN8 (second series), stronger effect = lower value 0.97 | locus YEL061C, strain CIN8, stronger effect = lower value 0.978 | locus YER015W, strain faa2, stronger effect = lower value 0.974 | locus YER016W, strain bim1, stronger effect = lower value 0.986 | locus YER110C, stronger effect = lower value 0.979 | locus YER111C, strain swi4, stronger effect = lower value 0.927 | locus YER155C, strain BEM2 (second series), stronger effect = lower value 0.909 | locus YER155C, strain BEM2, stronger effect = lower value 1 | locus YER167W, strain BCK2, stronger effect = lower value 0.987 | locus YGL078C, strain dbp3, stronger effect = lower value 1.01 | locus YGL086W, strain mad1, stronger effect = lower value 0.987 | locus YGL167C, strain pmr1, stronger effect = lower value 0.979 | locus YGL173C, strain kem1, stronger effect = lower value 0.972 | locus YGL227W, strain vid30, stronger effect = lower value 1 | locus YGL240W, strain doc1, stronger effect = lower value 0.978 | locus YGL248W, strain PDE1, stronger effect = lower value 0.955 | locus YGL253W, strain hxk2, stronger effect = lower value 0.982 | locus YGR135W, strain pre9, stronger effect = lower value 0.94 | locus YGR252W, strain gcn5, stronger effect = lower value 0.977 | locus YHR013C, strain ard1, stronger effect = lower value 0.996 | locus YHR027C, strain rpn1, stronger effect = lower value 0.994 | locus YHR030C, strain SLT2, stronger effect = lower value 0.986 and 0.951 | locus YHR079C, strain IRE1 (second series), stronger effect = lower value 0.997 | locus YHR079C, strain IRE1, stronger effect = lower value 0.954 | locus YHR094C, strain hxt1, stronger effect = lower value 0.978 | locus YHR129C, strain ARP1, stronger effect = lower value 0.978 | locus YHR142W, strain chs7, stronger effect = lower value 0.879 | locus YHR200W, strain rpn10, stronger effect = lower value 0.963 | locus YIL066C, strain RNR3, stronger effect = lower value 0.966 | locus YIL073C, strain SPO22, stronger effect = lower value 1.03 | locus YIL125W, strain kgd1, stronger effect = lower value 0.989 | locus YIR030C, strain dcg1, stronger effect = lower value 0.998 | locus YJL092W, strain hpr5, stronger effect = lower value 0.976 | locus YJL095W, strain BCK1 (second series), stronger effect = lower value 0.973 | locus YJL095W, strain BCK1, stronger effect = lower value 0.928 and 0.964 | locus YJL115W, strain asf1, stronger effect = lower value 0.966 | locus YJL129C, strain trk1, stronger effect = lower value 0.986 | locus YJL134W, strain LCB3, stronger effect = lower value 0.99 | locus YJL154C, strain vps35, stronger effect = lower value 0.987 | locus YJL164C, strain tpk1, stronger effect = lower value 0.968 | locus YJL166W, strain qcr8, stronger effect = lower value 0.961 | locus YJL168C, strain set2, stronger effect = lower value 0.982 | locus YJL187C, strain SWE1 (second series), stronger effect = lower value 0.959 | locus YJL187C, strain SWE1, stronger effect = lower value 0.98 | locus YJR043C, strain POL32, stronger effect = lower value 0.979

Reference: PubChem BioAssay AID1159580 (chemical genetic matrix, 2015)
